Source: PubChem BioAssay (NCATS)
Inconclusive results are not listed. Activity calls are given as the source filed them. The call rests on the fitted dose curve; in most records, active means well fitted activation curve with a large enough effect; inconclusive means small, poorly fitted or top-dose-only effect; inactive means flat fitted curve, though single readings scatter.

target: Cellular tumor antigen p53 (Homo sapiens) (UniProt P04637); test: Primary qHTS for small molecule compounds that upregulate eGFP-tagged delta133p53alpha (in C-terminal) cells. (AID 2060324); settings: NCI-H358 delta133p53alpha-eGFP (C-terminal tag), GFP fluorescence imaging, 24 h; series mostly up to 57.5 µM; GFP increase (activation): at the top concentration;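 further: 0% = DMSO wells and 100% = 57.5 µM 5-azacytidine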
Method in brief: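 Doxycycline (100 ng/ml, 24 h) first induced the eGFP fusion in NCI-H358 C-terminal-tag cells. Washed-out cells then received titrated compounds for 24 h at 37 °C before paraformaldehyde fixation, Hoechst staining and cytometric GFP quantification.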

Sequence of Cellular tumor antigen p53 (Homo sapiens) (P04637 whole entry, looked up, the tested form may be a part): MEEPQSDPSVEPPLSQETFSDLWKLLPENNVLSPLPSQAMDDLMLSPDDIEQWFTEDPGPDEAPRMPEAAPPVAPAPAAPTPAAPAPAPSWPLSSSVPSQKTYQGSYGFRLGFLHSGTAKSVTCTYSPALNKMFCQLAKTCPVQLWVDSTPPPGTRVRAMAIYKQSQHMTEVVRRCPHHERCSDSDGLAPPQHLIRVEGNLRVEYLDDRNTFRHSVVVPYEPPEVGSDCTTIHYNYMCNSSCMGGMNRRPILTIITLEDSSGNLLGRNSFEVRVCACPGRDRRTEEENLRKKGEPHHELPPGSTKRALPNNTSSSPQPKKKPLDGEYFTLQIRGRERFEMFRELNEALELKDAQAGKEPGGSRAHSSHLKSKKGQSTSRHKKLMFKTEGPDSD

Row | Compound | GFP increase (activation)
1 | O=C(O)C1=CC(=C(c2ccc(O)c(C(=O)O)c2)c2ccc(O)c(C(=O)O)c2)C=CC1=O | -5.04% (inactive)
2 | O=c1oc(Cl)c(Cl)c2ccccc12 | 11% (inactive)
3 | Oc1ccc(C2CNCc3sccc32)cc1O (stereo not drawn) | 3.12% (inactive)
4 | C=CCN1CCc2c(cc(O)c(O)c2Br)[C@@H](c2ccccc2)C1 | 2.81% (inactive)
5 | NS(=O)(=O)c1cc2c(cc1Cl)NC(C1CC3C=CC1C3)NS2(=O)=O (stereo not drawn) | 0.867% (inactive)
6 | COC(=O)C1=C(C)NC(C)=C(C(=O)OC)C1c1ccccc1[N+](=O)[O-] | 15.2% (inactive)
7 | Cc1nc2n(c(=O)c1CCN1CCC(c3noc4cc(F)ccc34)CC1)CCCC2O (stereo not drawn) | 1.18% (inactive)
8 | O=C(OCCN1CCOCC1)C1(c2ccccc2)CCCCC1 | -4.15% (inactive)
9 | O=C(/C=C/c1ccc(O)c(O)c1)OCCc1ccccc1 | 3.99% (inactive)
10 | O=C1N=C(O)CN1/N=C/c1ccc(-c2ccc([N+](=O)[O-])cc2)o1 | 7.24% (inactive)
11 | CC(C)(C)c1onc(OCP(=O)(O)O)c1CC(N)C(=O)O (stereo not drawn) | -6.68% (inactive)
12 | NNc1nncc2ccccc12 | -6.15% (inactive)
13 | OCc1cc(C(O)CNCCCCCCOCCCCc2ccccc2)ccc1O (stereo not drawn) | 17.3% (inactive)
14 | N#C/C(=C\c1ccc(O)c(O)c1)C(=O)c1ccc(O)c(O)c1 | 4.97% (inactive)
15 | O=c1cc(-c2ccccc2)oc2c(O)c(O)ccc12 | 6.43% (inactive)
16 | CC1=C(CC(=O)O)c2cc(F)ccc2/C1=C\c1ccc(S(C)=O)cc1 (stereo not drawn) | 11.3% (inactive)
17 | COc1cccc2c1[C@@H]1CN(CCCCn3c(=O)[nH]c4c(sc5ncc(-c6ccccc6)nc54)c3=O)C[C@@H]1CO2 | -1.09% (inactive)
18 | CCCCCCCCCC(=O)NC(CN1CCOCC1)[C@H](O)c1ccccc1 (stereo partly drawn) | 0.544% (inactive)
